Data reported in PubChem BioAssay AID720596 (The Scripps Research Institute Molecular Screening Center, 2013).
The whole screen tested about 370,000 compounds, of which about 1,600 (0.43%) were called active. For the sample, actives were picked, then their nearest neighbours and some compounds at random. Values without a mark were called inactive. No stated cut-off is given here; in the data, active means inhibition above about 24%; inactive means the rest.

biological target: Major prion protein (Homo sapiens) (UniProt P04156); assay: reduces human prion protein on the cell surface, primary screen, cell-based, TR-FRET (AID 720596); details: cell surface PrPC, TR-FRET read-out; at 13.8 µM; active compounds read high; further: 0% = median of the test wells and 100% = reference compound wells

| SMILES | inhibition |
| --- | --- |
| COc1cccc2sc3cc(NCC[C@@H]4CCCN4C)ccc3c(=O)c12 | 44.1% (active) |
| O=C(Nc1ccc([N+](=O)[O-])cc1)C1CC12CCC2 (stereo not given) | 3.59% |
| O=C(CC(O)(C(F)(F)F)C(F)(F)F)Nc1ccc(Cl)c(Cl)c1 | 64.7% (active) |
| CCN(CC)c1ccc(S(=O)(=O)N2CCOCC2)cc1NC(=O)CSc1cccc[n+]1[O-] | -5.4% |
| CCCCCCCCn1c2c(c(=N)c3c1CCC3)CCCC2 | 34.1% (active) |
| CSc1nccc(NC(=O)c2ccc(C(C)(C)C)cc2)n1 | 29.4% (active) |
| COC(=O)c1c(-c2cccs2)csc1NC(=O)CSc1ncnc2sc(C)c(C)c12 | -2.84% |
| Nc1nc2c(Br)ccc(Br)c2cc1C(=O)NCCc1ccccc1 | 6.33% |
| O=C(Nc1ccccc1)N1CCN(Cc2nc3ccccc3c(=O)[nH]2)CC1 | -8.21% |
| CC1=C(C(=O)Nc2cccc(C(=O)NCC(C)c3ccccc3)c2)SCCO1 (stereo not given) | 12.5% |
| N#CC1=C(N)Oc2[nH]c(=S)[nH]c(=O)c2C12C(=O)Nc1ccccc12 (stereo not given) | -0.84% |
| Cc1cc2cc(CNC(=O)c3ccc(S(=O)(=O)N4CCOCC4)cc3)ccc2[nH]1 | 27.4% (active) |
| CC(=O)N1C[C@@H](CO)[C@@H](N(C)C(=O)c2ccco2)C[C@H]1c1ccccc1 | -3.63% |
| N#Cc1ccc(OCC(=O)Nc2nc(-c3ccccn3)cs2)cc1 | 32.4% (active) |
| CC(=O)c1ccc(NC(=O)c2sc3nc4n(c(=O)c3c2C)CCCCC4)cc1 | 7.05% |
| O=C(/C=C/c1cccc([N+](=O)[O-])c1)OCC(=O)N1CCOCC1 | -2.76% |
| O=C(c1ccc(F)cc1)c1cn(Cc2ccc(F)cc2)c2cc3c(cc2c1=O)OCCO3 | 34.4% (active) |
| COc1ccc2c(c1)[C@@]13CCCCC1[C@@H](C2)NCC3 (stereo not given in full) | 1.48% |
| Cc1cc(=O)n2[nH]c(-c3sccc3-n3c(C)ccc3C)cc2n1 | 13.4% |
| Cc1cccc(CS(=O)(=O)c2ncc(Cl)c(C(=O)Nc3ccc(F)cc3)n2)c1 | 54.3% (active) |
| CN(C)S(=O)(=O)c1ccc(NC(=O)COC(=O)c2n[nH]c3ccccc23)cc1 | 0.47% |
| O=C(CCCOc1ccccc1)Nc1cccc(C(=O)O)c1 | 2.69% |
| Cc1cccc(NC(=O)c2nc(S(=O)(=O)Cc3ccccc3)ncc2Cl)c1 | 70.4% (active) |

| SMILES | inhibition |
| --- | --- |
| Cc1nc(NC(=O)CCC(=O)O)sc1C(=O)N(C)C | 0.26% |
| COc1ccc(C(=O)N2CCCCC2c2cc(C(=O)Nc3ccc(F)c(Cl)c3)no2)cc1 (stereo not given) | -1.86% |
| CC1(C)Cc2ccccc2-c2[nH]c(=S)[nH]c(=O)c21 | 78.3% (active) |
| Fc1ccc(COc2ccc(-c3nnco3)cc2)cc1 | 1.45% |
| Cc1cc(C)n(CCNS(=O)(=O)c2ccc(Cl)cc2)n1 | -3.39% |
| CC(C)N(Cc1nc(-c2ccc3c(c2)OCO3)no1)CC1CCC(=O)N1 (stereo not given) | 7.11% |
| COc1ccc2c(Cl)c(-c3nnco3)sc2c1 | 24.9% (active) |
| CCc1nc2ccc(C(=O)NCCNC(C)=O)cn2c1N(CC)Cc1cccc(Br)c1 | 1.46% |
| CCC(=O)N1c2ccccc2NC2=C(C(=O)CCC2)C1c1ccco1 (stereo not given) | -1.24% |
| Cc1ccc(S(=O)(=O)N(C)C)cc1NC(=O)c1ccc(-n2cncn2)c([N+](=O)[O-])c1 | -32.8% |
| COc1ccc(NC(=O)CN(C)C(=O)c2cc(C3CC3)nn2-c2ccccc2)cc1 | 10.2% |
| O=C(OCCN1C(=O)c2ccccc2C1=O)Oc1ccccc1 | -3.25% |
| Cc1cccc(CC(=O)N2CCN=C2SCc2ccc([N+](=O)[O-])cc2)c1 | -5.21% |
| O=C(NNC(=O)C(O)c1ccccc1)NC1CCCCC1 (stereo not given) | 5.45% |
| Cc1cc(C(=O)NN=C/C=C/c2ccco2)n[nH]1 | -15.4% |
| O=C(c1ccco1)N1CCN(CC(=O)N(C2CCCCC2)C2CCS(=O)(=O)C2)CC1 (stereo not given) | 7.46% |
| O=c1[nH]c(=O)n(Cc2ccco2)c2c1C(C(F)(F)F)(C(F)(F)F)N=C(c1ccco1)N2 | -1.08% |
| Cc1cc2cc(CNC(=O)c3cccs3)ccc2[nH]1 | 7.85% |
| Cc1nc(CC(=O)NNS(=O)(=O)c2ccc(F)c(Cl)c2)cs1 | -3.65% |
| CCCCNC(=O)c1onc(CSc2cccc(OC)c2)c1C(=O)O | 0.43% |
| O=C(O)C#Cc1cccc2ccccc12 | 17.9% |
| COc1ccc2c(c1)c(=O)c(C(=O)c1ccc(Cl)cc1)cn2CC(=O)Nc1ccc(F)cc1 | 0.3% |
| CCc1nc(SCC(=O)NNC(=O)c2ccc(C)cc2)c2ccccc2n1 | 97.6% (active) |

| SMILES | inhibition |
| --- | --- |
| CN(Cc1c(F)cccc1Cl)S(=O)(=O)c1cccs1 | -6.92% |
| CC(=O)c1c(C)[nH]c(C(=O)OCC(=O)Nc2c(C)n(C)n(-c3ccccc3)c2=O)c1C | 6.5% |
| CCc1ccc(Oc2coc3cc(OC(=O)c4cc5ccccc5oc4=O)ccc3c2=O)cc1 | -6.51% |
| Cc1nnc(NC(=O)CSc2nc(C3CCCCC3)nc3ccccc23)s1 | 2.15% |
| O=C(Nc1ccc(Cl)cc1)c1cc2nc(C3CC3)cc(C(F)(F)F)n2n1 | -1.38% |
| O=C(Nc1ccc(S(=O)(=O)N2CCOCC2)cc1)c1ccc2ncsc2c1 | 0.06% |
| CC1(C)CC(N2CCN(C(c3ccccc3)c3ccccc3)CC2)=CC(=[N+]2CCCCC2)C1 | 24.4% (active) |
| COc1ccc(-c2cc(-c3nnc(SCc4ccc([N+](=O)[O-])cc4)n3N)[nH]n2)cc1 | 0.13% |
| O=S(=O)(c1ccc(SCc2ccccc2)nc1)N1CCCCCC1 | -0.79% |
| COc1cc(C(=O)N2Cc3ccc(Br)cc3-n3nncc3C2)cc(OC)c1OC | -0.36% |
| Cc1ccc(CNC(=O)Nc2nnc([C@H]3C[C@H](O)[C@@H](CO)O3)s2)cc1 | 25.8% (active) |
| O=S(=O)(c1ccccc1)N(Cc1cccc(F)c1)c1ccccc1 | 7.38% |
| Cc1cccc(C(=O)C(O)(c2ccccc2)C2CCCCC2=O)c1 (stereo not given) | -5.23% |
| NC(=O)COc1ccc(NC(=O)c2ccccc2-c2ccccc2)cc1 | 2.41% |
| Cc1ccnc(NC(=O)C2CCN(S(=O)(=O)c3c(C)c(C)cc(C)c3C)CC2)c1 | 28.1% (active) |
| CCOC(=O)C1(Cc2ccc(Cl)cc2)CCN(C(C)CCn2cccn2)CC1 (stereo not given) | -7.01% |
| CCCCNc1c(-c2cccc(Sc3ccc(OC)cc3)c2)nc2ccccn12 | 24.6% (active) |
| Cc1ccccc1N1CCN(C(=O)c2cccnc2)CC1 | -4.83% |
| COc1ccc(S(=O)(=O)N2CCOCC2)cc1NC(=O)CSc1cc(C)ccc1C | -4.51% |
| CCCc1nc(SCC(=O)Nc2ccc(S(=O)(=O)N(C)C)cc2)c2ccccc2n1 | 52.8% (active) |
| Cc1nc(/N=C(\N)NC(=O)NC2CCCCC2)nc2ccccc12 | 27.6% (active) |
| CC1(c2ccccc2)NC(=O)N(CC(=O)N2CC(=O)Nc3ccccc32)C1=O (stereo not given) | 1.68% |
| Cc1cc(C(C)(C)C)cc(S(=O)(=O)Nc2ccc(C(=O)O)cc2)c1C | 0.8% |

| SMILES | inhibition |
| --- | --- |
| CCCOc1ccc(C2C(C(=O)c3ccc(C)o3)=C(O)C(=O)N2CCCn2ccnc2)cc1 (stereo not given) | 39.3% (active) |
| CCc1ccc(OCC(=O)N(Cc2ccccc2)C2CCS(=O)(=O)C2)cc1 (stereo not given) | 7.58% |
| CC(C)(C)NC(=O)NC(=O)COC(=O)C1(C)CC1(Cl)Cl (stereo not given) | -0.21% |
| O=C(N/N=C/c1c(O)n(C2CC2)c(=S)[nH]c1=O)c1ccccc1Cl | 6.86% |
| COc1ccc(C)cc1NC(=O)CSc1nnc2ccc(-c3ccccn3)nn12 | -1.48% |
| CC(=O)Nc1ccc(S(=O)(=O)N2CCC(NC(=O)c3ccccc3)CC2)cc1 | -5.81% |
| CC(=O)N1c2ccc(S(=O)(=O)N3CCCC(C(=O)Nc4cccc(F)c4)C3)cc2CC1C (stereo not given) | 51.1% (active) |
| C#CCSc1nnc(-c2sc3ccccc3c2Cl)o1 | 3.9% |
| C=CCOc1cccc(C2C(C(=O)c3ccc(C)o3)=C(O)C(=O)N2CCN2CCOCC2)c1 (stereo not given) | -10.8% |
| CC(C)c1ccc(NC(=O)[C@@H](NC(=O)N2CC(=O)Nc3ccccc32)C(C)C)cc1 | 3.7% |
| CCc1c(C)nc2cc(C)[nH]n2c1=O | 1.02% |
| O=C(CCn1nnnc1CN1CCOCC1)N1CCC(c2ccccc2Cl)C1 (stereo not given) | 1.76% |
| CN1/C(=C\C=C2\N=C(c3ccc(F)cc3)OC2=O)C(C)(C)c2ccccc21 | 9.17% |
| COc1ccc(CCN2C(=O)C3CC=C(C)CC3C2=O)cc1OC (stereo not given) | -3.31% |
| Cc1ccc(NC(=O)N2c3ccccc3SC2c2ccco2)c(C)c1 (stereo not given) | 2.15% |
| COc1ccccc1CNC(=O)c1cc(-c2cc(F)ccc2OC)n[nH]1 | -1.69% |
| O=C(NC(Nc1nc2ccc([N+](=O)[O-])cc2s1)(C(F)(F)F)C(F)(F)F)c1ccccc1 | 43.8% (active) |
| Cc1ccc(Cl)cc1NC(=O)C1CCN(S(C)(=O)=O)CC1 | 4.88% |
| COC(=O)[C@]12C[C@H](CC(=O)NCc3ccc(C)o3)C(=O)N(CCC3=CCCCC3)C1=C[C@H](C(C)(C)C)O[C@@H]2C | 7.81% |
| Cc1c(NC(=O)CN2C(=O)C(=O)N(Cc3ccccc3)C2=O)c(=O)n(-c2ccccc2)n1C | -0.02% |
| CCC(C)N(C(=O)COC(=O)c1nc(Cl)ccc1Cl)C1CCS(=O)(=O)C1 (stereo not given) | 5.66% |
